The values below come from PubChem BioAssay (Tox21).

The nature of assay [1]: qHTS assay for small molecule agonists of the p53 signaling pathway (AID 651631; calls by dose curve; further: nearly all actives have a fitted effect of over 15% in size; further: potency means the concentration at half of the fitted maximal effect). A digest of the protocol: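 Readout was fluorescence from the LiveBLAzer FRET substrate, applied for 2 h at room temperature after 16 h compound exposure at 37 °C. Cells were the p53RE-bla HCT-116 line, with beta-lactamase driven by p53 response elements.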
Assay [2] can be described thus: qHTS assay for small molecules that induce genotoxicity in human embryonic kidney cells expressing luciferase-tagged ATAD5 (AID 651632). Further: nearly all actives have a fitted effect of over 15% in size. Further: potency means the concentration at half of the fitted maximal effect. A digest of the protocol:
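ATAD5-luc HEK293T, 2,000 cells/well; cpd or DMSO pin-transferred; 16 hr, 37C/5% CO2; Amplite 30 min RT; luminescence.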

A short description of assay [3]: qHTS assay for small molecule agonists of the p53 signaling pathway - cell viability (AID 651633; calls by dose curve; further: series mostly up to about 83 µM; nearly all actives have a fitted effect of over 30% in size). Summed up:
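p53RE-bla cells were treated with compound for 16 hours at 37 C. Cytotoxicity was then measured as CellTiter-Glo luminescence after 30 min at room temperature.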

A short description of assay [4]: qHTS assay for small molecules that induce genotoxicity in human embryonic kidney cells expressing luciferase-tagged ATAD5 - cell viability (AID 651634; calls by dose curve; further: nearly all actives have a fitted effect of over 25% in size). A digest of the protocol: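 Fluorescence from CellTiter-Fluor, reporting protease activity within live cells, served as the viability read-out. HEK293T cells carrying luciferase-tagged ATAD5 had been treated with compound for 15.5 hr at 37C.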

A short description of assay [5]: qHTS assay for small molecule disruptors of the mitochondrial membrane potential - cell viability (AID 720634; calls by dose curve;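 further: human HepG2 liver cancer cells; series mostly up to about 83 µM; nearly all actives have a fitted effect of over 20% in size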). A digest of the protocol: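 Cells: HepG2, 2,000/well, attached overnight. Compound 1 hr, 37 C/5% CO2. +m-MPI dye, +CellTiter-Glo 30 min RT. Readout: luminescence (ATP).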
(In general: In qHTS, concentration-response curves come from the screen itself.)

Assay [6] can be described thus: qHTS assay to test for compound auto fluorescence at 590 nm (red) in HepG2 cells (AID 720674). Summed up: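 HepG2 cells, 2,000 per well in MEM with 10% FBS, attached overnight at 37 C, then got 23 nL compound or DMSO. After 1 hr at 37 C, 5% CO2, red fluorescence was read at 540/590 nm against Rose Bengal sodium as reference.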
The nature of assay [7]: qHTS assay to test for compound auto fluorescence at 535 nm (green) in HepG2 cells (AID 720675).
Assay [8] is described as follows: qHTS assay to test for compound auto fluorescence at 460 nm (blue) in HEK293 cells (AID 720678). Summed up: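 After cell attachment (4-5 hr, 37C), compounds were pinned onto HEK293 monolayers in 10% dialyzed FBS medium. The blue channel (405/460 nm) was read following overnight culture. Equivalency was calculated against triamterene.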
Assay [9] can be described thus: qHTS assay to test for compound auto fluorescence at 590 nm (red) in HEK293 cells (AID 720679). Summed up: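 Plates of HEK293 cells (10% dialyzed FBS) are treated with 23 nL compound or DMSO vehicle after a 4-5 hr attachment period, incubated overnight at 37C, and read for red fluorescence at 540/590nm.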
A short description of assay [10]: qHTS assay to test for compound auto fluorescence at 535 nm (green) in HEK293 cells (AID 720680).
Assay [11] in a line: qHTS assay to test for compound auto fluorescence at 460 nm (blue) in HEK293 cell free culture (AID 720681). Summed up: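 Compounds were added to cell-free DMEM with 10% FBS and fluorescence read directly. The blue channel used 405 nm excitation and 460 nm emission, with triamterene as the reference fluorophore.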
Assay [12] can be described thus: qHTS assay to test for compound auto fluorescence at 535 nm (green) in HEK293 cell free culture (AID 720682). A digest of the protocol:
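Compounds were pin-transferred into cell-free DMEM with 10% FBS, and green fluorescence was read at excitation 485 nm and emission 535 nm. Intensities were expressed as fluorescein-equivalent values.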

Assay [13] is described as follows: qHTS assay to test for compound auto fluorescence at 590 nm (red) in HEK293 cell free culture (AID 720683). A digest of the protocol:
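Cell-free wells of DMEM with 10% FBS received compound, and intrinsic fluorescence was read at excitation/emission 540/590 nm. Values expressed as equivalence to Rose Bengal sodium.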

The nature of assay [14]: qHTS assay to test for compound auto fluorescence at 590 nm (red) in HepG2 cell free culture (AID 720684). Summed up: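 Compounds are added to culture medium (MEM, 10% FBS) lacking cells, then fluorescence is read at excitation 540 nm, emission 590 nm, with Rose Bengal sodium as the equivalency standard.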
Assay [15] can be described thus: qHTS assay to test for compound auto fluorescence at 460 nm (blue) in HepG2 cell free culture (AID 720685). Summed up: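 Compound (23 nL) or DMSO pinned into cell-free MEM with 10% FBS; blue fluorescence read at 405/460 nm excitation/emission, expressed as auto-fluorescence equivalency to triamterene.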
Assay [16] is described as follows: qHTS assay to test for compound auto fluorescence at 535 nm (green) in HepG2 cell free culture (AID 720686).
The nature of assay [17]: qHTS assay to test for compound auto fluorescence at 460 nm (blue) in HepG2 cells (AID 720687). A digest of the protocol:
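HepG2 cells in MEM with 10% FBS, attached overnight at 37 C, were exposed to compound or DMSO for 1 hr at 37 C, 5% CO2. Blue fluorescence was read at 405/460 nm, with triamterene as reference fluorophore.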

Assay [18] deals with Glucocorticoid receptor (Homo sapiens) (UniProt P04150). Nature of the assay: qHTS assay to identify small molecule agonists of the glucocorticoid receptor (GR) signaling pathway (AID 720691; active means well fitted activation curve with a large enough effect in the signal ratio in the repeat runs, not every such curve was filed as active; the % refers to the signal ratio). A digest of the protocol:
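Fluorescence intensity from LiveBLAzer B/G FRET substrate (2 h, room temperature) reports beta-lactamase expression driven by the glucocorticoid response element in GR-bla HeLa cells after 18 h compound exposure at 37 C.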

Assay [19] shares this target. Nature of the assay: qHTS assay to identify small molecule antagonists of the glucocorticoid receptor (GR) signaling pathway (AID 720692; active means well fitted inhibition curve with a large enough effect in the signal ratio in the repeat runs, not every such curve was filed as active; the % refers to the signal ratio). Summed up: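 HeLa GR-bla cells; cmpd + dex 5 nM final, 18 h 37 C; LiveBLAzer B/G FRET substrate 2 h RT; fluorescence intensity read. Antagonist mode, qHTS.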
Assay [20] is described as follows: qHTS assay for small molecule disruptors of the mitochondrial membrane potential (AID 720635). Further: potency means the concentration at half of the fitted maximal effect. A digest of the protocol: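 HepG2 cells exposed to compound 1 hr at 37C, then Mito-MPS dye 30 min. Ratio read of aggregate (540/590 nm) versus monomer (490/535 nm) fluorescence.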

Values joined by “and” are separate entries in the source; they are usually repeats but may differ in a detail not shown here. Equal values may be shown once. Inconclusive results are not listed. Active and inactive are the calls of the source. Unless noted, the call rests on the fitted dose curve; in most records, active means well fitted curve in the direction sought with a large enough effect in the repeat runs; inconclusive means weak or mixed curves; inactive means no such curve, though single readings can be large; an effect the other way counts as inactive or inconclusive.

Glucocorticoid receptor (Homo sapiens), sequence (P04150 whole entry, looked up): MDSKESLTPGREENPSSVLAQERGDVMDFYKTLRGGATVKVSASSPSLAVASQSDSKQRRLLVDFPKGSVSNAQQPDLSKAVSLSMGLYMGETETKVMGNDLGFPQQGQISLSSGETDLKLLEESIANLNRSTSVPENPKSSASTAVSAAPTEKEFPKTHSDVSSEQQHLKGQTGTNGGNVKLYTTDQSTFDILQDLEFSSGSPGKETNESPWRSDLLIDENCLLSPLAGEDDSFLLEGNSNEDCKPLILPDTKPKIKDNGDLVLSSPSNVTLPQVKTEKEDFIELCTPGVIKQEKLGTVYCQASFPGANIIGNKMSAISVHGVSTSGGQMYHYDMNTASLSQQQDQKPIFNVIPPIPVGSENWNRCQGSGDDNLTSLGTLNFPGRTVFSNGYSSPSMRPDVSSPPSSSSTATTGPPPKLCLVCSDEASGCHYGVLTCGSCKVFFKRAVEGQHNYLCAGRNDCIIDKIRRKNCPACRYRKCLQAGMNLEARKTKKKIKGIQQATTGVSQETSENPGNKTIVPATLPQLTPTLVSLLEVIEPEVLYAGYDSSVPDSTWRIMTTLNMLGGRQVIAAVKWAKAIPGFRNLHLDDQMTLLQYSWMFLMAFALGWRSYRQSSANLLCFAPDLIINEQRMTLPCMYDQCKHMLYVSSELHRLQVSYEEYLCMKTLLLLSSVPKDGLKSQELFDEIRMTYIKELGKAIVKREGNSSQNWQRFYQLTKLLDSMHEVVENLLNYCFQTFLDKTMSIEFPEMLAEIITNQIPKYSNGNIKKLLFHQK

Regarding `COCCO`, the Potency result in assay [1], in assay [2], in [3], in [4], in [5] and in assay [8] was “inactive” each time. Moreover, the Potency entry in [11], in [15], in assay [17], in [18] and in assay [19] was “inactive” in each case. The result in [6], in assay [7], in [9], in [10], in assay [12] and in assay [13] was inactive. For the same compound, the compound was called inactive in assay [14] and in assay [16].
With `COc1ccc2[nH]c(S(=O)Cc3ncc(C)c(OC)c3C)nc2n1` (stereo unspecified), the Potency entry in assay [1], in assay [2], in assay [3], in assay [4], in assay [5] and in [20] was “inactive” in each case. For the same compound, the Potency result in assay [11], in assay [15], in assay [17], in assay [18] and in [19] was “inactive” in each case. Besides, the compound was called inactive in assay [6], in [7], in [9], in assay [10], in assay [13] and in assay [14]. In assay [16], the call was inactive.
On to `CCCCCCCCCC(=O)OCC`, for which the Potency entry in [1], in assay [2], in assay [3], in assay [4], in assay [5] and in assay [20] was “inactive” in each case. Further, the Potency result in assay [11] and in [15] was “inactive” throughout. Further, the compound was called inactive in [6], in assay [7], in assay [9], in assay [10], in [12] and in assay [13]. In addition, the outcome in [14] and in [16] was inactive.
In the case of `CCCCCCc1ccc(N)cc1`, the Potency result in assay [1], in [2], in assay [3], in assay [4], in assay [5] and in assay [8] was “inactive” throughout. Moreover, the Potency entry in [11], in [15] and in assay [18] was “inactive” in each case. The compound was called inactive in assay [6], in assay [7], in assay [9], in assay [10], in [12] and in assay [13]. Further, the compound was called inactive in assay [14] and in assay [16].
Regarding `O=C(O)Cc1sc(-c2ccccc2)nc1-c1ccc(Cl)cc1`, the Potency result in assay [1], in [2], in assay [3], in assay [4], in assay [5] and in assay [8] was “inactive” throughout. Also, the Potency entry in assay [11], in assay [15], in [18] and in assay [19] was “inactive” in each case. Further, the Potency in assay [20] was 24.8 µM (active) and 23.7 µM (active) and 26.6 µM (active). In addition, the outcome in assay [6], in assay [7], in assay [10], in assay [12], in assay [13] and in assay [14] was inactive. In assay [16], the compound was classed as inactive.
In the case of `Nc1ccc(C(=O)Nc2ccccc2N)cc1`, the figures for the Potency in assay [1], in [2] and in assay [20] were 10.6 µM (active), 8.41 µM (active) and 13.3 µM (active), respectively. Besides, the Potency result in assay [3], in [4], in assay [5], in [8], in assay [11] and in assay [15] was “inactive” each time. Also, the Potency entry in assay [17] was “inactive”. Besides, the compound was classed as inactive in [7], in [9], in assay [10], in assay [12], in [13] and in assay [16].
As to `CCCCCCCCCCCCCCCBr`, the Potency result in assay [1], in assay [2], in [3], in assay [4], in assay [5] and in assay [8] was “inactive” in each case. The Potency result in assay [11], in [15] and in [18] was “inactive” each time. The result in assay [6], in [7], in assay [9], in assay [10], in assay [12] and in assay [13] was inactive. Further, the compound was classed as inactive in assay [14] and in assay [16].
